# In PubChem BioAssay (NCI):
# Compounds without any hit were thinned out: in the full panel of roughly 79,000, 15% have a hit. Values without a mark were called inactive. Active and inactive are the calls of the source. Rule as the data show it: active = growth inhibition above about 70%; inactive = the rest.
# Assay: NCI Yeast Anticancer Drug Screen. Data for the sgs1 mgt1 strain (AID 161);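 also: 0% = growth of cultures given vehicle only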
# Details: S. cerevisiae sgs1 mgt1 strain, at 50.0 µM, stronger effect = higher value
# Outline: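 Yeast cells carrying a defined DNA-repair defect were exposed to test compounds. Growth inhibition was measured relative to vehicle-treated controls.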
row,Structure (SMILES),growth inhibition
1,CC(=N/NC(=S)NCCN1CCCC1)/C(C)=N\NC(=S)NCCN1CCCC1,47.6%
2,CN(CCN(C)C(=O)CCn1cc(F)c(=O)[nH]c1=O)C(=O)CCn1cc(F)c(=O)[nH]c1=O,50.4%
3,COC(=O)c1ccccc1NC(=O)C(=O)NNC(=O)c1ccncc1,-4.4%
4,O=C(c1ccccc1)c1ccccc1O,11.4%
5,COC(=O)C1=C(O)c2cc(-c3ccccc3)c(-c3ccccc3)c(C#N)c2NC(=O)C1,12.9%
6,COc1cc(/C=C/Cc2cc3c(cc2OCCO)OCO3)cc(OC)c1OC,7.6%
7,CCCCCCCc1ccc(N=Cc2ccc(OCCC)cc2)cc1,98.9% (active)
8,C/C(CC(=O)Nc1ccc(C)cc1C)=N/N=C(N)N,-15.2%
9,CCN(CC)CCOC1(Cc2ccccn2)CCCCC1,6.7%
10,COC(=O)c1ccc2c(c1)nnn2C(C)=O,-7.25%
11,c1ccc2c(c1)cnc1cc3c(cc12)ncc1ccccc13,9.3%
12,CCOC(=O)c1ccc(NC(=O)Nc2ccc(OC)c([N+](=O)[O-])c2)cc1,12.5%
13,COc1cc(C2(C)SCCCS2)cc(OC)c1OC,-4.05%
14,COc1ccccc1/C=C(\S)C(=O)O,-19.3%
15,COC(=O)c1cc(C)c(C(=O)O)c(C)c1,26.6%
16,O=C(NO)c1c(F)c(F)c(C(=O)NO)c(F)c1F,4%
17,CNn1c(-c2ccc(C)cc2)n[nH]c1=O,-5.95%
18,CCc1ccc(-c2c(-c3ccccc3)c(-c3ccccc3)c(-c3ccccc3)c(-c3ccccc3)c2-c2ccccc2)cc1,21.9%
19,CC(c1ccccc1)C1OCCO1 (stereo not given),-15.8%
20,Cc1cc(N(CCOS(C)(=O)=O)CCOS(C)(=O)=O)ccc1C=Nc1ccc(C(=O)O)c(O)c1,46%

row,Structure (SMILES),growth inhibition
1,Nc1ncnc2c1ncn2C1OC(CSCc2ccc(Cl)cc2)C(O)C1O (stereo not given),15.4%
2,C[S+](C)c1ccc(Cl)cc1,-21.2%
3,N=S(c1ccccc1)c1ccccc1[N+](=O)[O-] (stereo not given),18.6%
4,CC(=O)Nc1ccc(S(=O)(=O)CCS(=O)(=O)c2ccc(NC(C)=O)cc2)cc1,-16.1%
5,CCCCCCCCCCCCCCCCOc1ccccn1,-14.8%
6,COc1ccc2ccc3c(OC(C)=O)ccc(CCN(C)C(C)=O)c3c2c1OC(C)=O,18.9%
7,COc1ccc2c(c1)C1(C)CCCC(C)(CO)C1CC2 (stereo not given),20.2%
8,CSc1c2c(c(C)c3c1[nH]c1ccccc13)C=NCC2,8.6%
9,Brc1cn2[n+](c1)[B-]n1cc(Br)c[n+]1[B-]2,-3.6%
10,COc1ccc(NC(=O)/C(Cc2nc3ccccc3[nH]c2=O)=N\O)c(OC)c1,-5.1%
11,O=C(NC1CCC(CC2CCCCC2)CC1)c1ccccc1 (stereo not given),-7.65%
12,CCCOc1nc(N)c2cnn(C3CCCCO3)c2n1 (stereo not given),8.05%
13,C=CCc1ccc(OC(=O)Nc2cccc(OC)c2)c(OC)c1,73.9% (active)
14,CCCCCCC(=O)N1CC(C)OC(C)C1 (stereo not given),2.4%
15,BrC1CC2CC1C1C2CC2OC21 (stereo not given),-22.4%
16,Cc1cc(NC(=O)C(=O)CC(=O)c2ccc(Cl)s2)no1,-8.55%
17,O=[N+]([O-])c1ccc(-c2ccc([N+](=O)[O-])cc2)cc1,7.7%
18,COC(=O)c1ccccc1C1CN=NC12Cc1c(ccc3c1CCC3)C2=O (stereo not given),-15.1%
19,CNC(=O)CN(CC(=O)NC)C(=O)NC,-18%
20,CN/C=C(/c1ccc(OC)cc1)C(O)c1ccc(OC)c(OC)c1 (stereo not given),-38%

# Assay: NCI Yeast Anticancer Drug Screen. Data for the cln2 rad14 strain (AID 165);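 also: 0% = growth equal to vehicle treated cultures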
# Details: S. cerevisiae cln2 rad14 strain, at 50.0 µM, stronger effect = higher value
# Outline: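 Yeast strain cln2 rad14, bearing defects in cell cycle control and DNA repair, serves as the test system; values reflect growth inhibition compared with vehicle.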
row,Structure (SMILES),growth inhibition
1,CC(=N/NC(=S)NCCN1CCCC1)/C(C)=N\NC(=S)NCCN1CCCC1,10.6%
2,CN(CCN(C)C(=O)CCn1cc(F)c(=O)[nH]c1=O)C(=O)CCn1cc(F)c(=O)[nH]c1=O,18.1%
3,COC(=O)c1ccccc1NC(=O)C(=O)NNC(=O)c1ccncc1,7.55%
4,O=C(c1ccccc1)c1ccccc1O,6.95%
5,COC(=O)C1=C(O)c2cc(-c3ccccc3)c(-c3ccccc3)c(C#N)c2NC(=O)C1,11.1%
6,COc1cc(/C=C/Cc2cc3c(cc2OCCO)OCO3)cc(OC)c1OC,-11.7%
7,CCCCCCCc1ccc(N=Cc2ccc(OCCC)cc2)cc1,99% (active)
8,C/C(CC(=O)Nc1ccc(C)cc1C)=N/N=C(N)N,15.4%
9,CCN(CC)CCOC1(Cc2ccccn2)CCCCC1,21.3%
10,COC(=O)c1ccc2c(c1)nnn2C(C)=O,-21.9%
11,c1ccc2c(c1)cnc1cc3c(cc12)ncc1ccccc13,14.8%
12,CCOC(=O)c1ccc(NC(=O)Nc2ccc(OC)c([N+](=O)[O-])c2)cc1,-15.7%
13,COc1cc(C2(C)SCCCS2)cc(OC)c1OC,0.2%
14,COc1ccccc1/C=C(\S)C(=O)O,-43.5%
15,COC(=O)c1cc(C)c(C(=O)O)c(C)c1,16.3%
16,O=C(NO)c1c(F)c(F)c(C(=O)NO)c(F)c1F,11%
17,CNn1c(-c2ccc(C)cc2)n[nH]c1=O,4.15%
18,CCc1ccc(-c2c(-c3ccccc3)c(-c3ccccc3)c(-c3ccccc3)c(-c3ccccc3)c2-c2ccccc2)cc1,26.1%
19,CC(c1ccccc1)C1OCCO1 (stereo not given),-30.8%
20,Cc1cc(N(CCOS(C)(=O)=O)CCOS(C)(=O)=O)ccc1C=Nc1ccc(C(=O)O)c(O)c1,77.5% (active)

row,Structure (SMILES),growth inhibition
1,Nc1ncnc2c1ncn2C1OC(CSCc2ccc(Cl)cc2)C(O)C1O (stereo not given),10.6%
2,C[S+](C)c1ccc(Cl)cc1,17.9%
3,N=S(c1ccccc1)c1ccccc1[N+](=O)[O-] (stereo not given),11.8%
4,CC(=O)Nc1ccc(S(=O)(=O)CCS(=O)(=O)c2ccc(NC(C)=O)cc2)cc1,-6.15%
5,CCCCCCCCCCCCCCCCOc1ccccn1,-18.8%
6,COc1ccc2ccc3c(OC(C)=O)ccc(CCN(C)C(C)=O)c3c2c1OC(C)=O,31.5%
7,COc1ccc2c(c1)C1(C)CCCC(C)(CO)C1CC2 (stereo not given),3.95%
8,CSc1c2c(c(C)c3c1[nH]c1ccccc13)C=NCC2,-83.2%
9,Brc1cn2[n+](c1)[B-]n1cc(Br)c[n+]1[B-]2,-7.65%
10,COc1ccc(NC(=O)/C(Cc2nc3ccccc3[nH]c2=O)=N\O)c(OC)c1,0.7%
11,O=C(NC1CCC(CC2CCCCC2)CC1)c1ccccc1 (stereo not given),21.2%
12,CCCOc1nc(N)c2cnn(C3CCCCO3)c2n1 (stereo not given),16.1%
13,C=CCc1ccc(OC(=O)Nc2cccc(OC)c2)c(OC)c1,-7.45%
14,CCCCCCC(=O)N1CC(C)OC(C)C1 (stereo not given),0.1%
15,BrC1CC2CC1C1C2CC2OC21 (stereo not given),-3.9%
16,Cc1cc(NC(=O)C(=O)CC(=O)c2ccc(Cl)s2)no1,-56.4%
17,O=[N+]([O-])c1ccc(-c2ccc([N+](=O)[O-])cc2)cc1,-38.5%
18,COC(=O)c1ccccc1C1CN=NC12Cc1c(ccc3c1CCC3)C2=O (stereo not given),-9.7%
19,CNC(=O)CN(CC(=O)NC)C(=O)NC,-3.65%
20,CN/C=C(/c1ccc(OC)cc1)C(O)c1ccc(OC)c(OC)c1 (stereo not given),2.75%
